GFP response vs DMSO data for 92 compounds are collected here from PubChem BioAssay AID2029 (NMMLSC, 2009).

Structures are written as SMILES. Among all 320,000 compounds or so, about 210 (0.066%) were called active.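 How the source made its calls: active means GFP response relative to DMSO above a set limit, near the screen mean plus 3 SD (cut at about 150% in these data); inconclusive means Fewer than 70 cells measured for a yeast strain; inactive means the rest.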 This excerpt belongs to a sample that is enriched for actives.

This assay is described as follows: TOR pathway RTG branch CIT2 reporter changes – S. cerevisiae, GFP fusion, multiplex flow cytometry, MLPCN library, primary screen (AID 2029).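 Further: ratio of well median GFP fluorescence to mean of DMSO wells on the plate.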 The following applies: S. cerevisiae CIT2-GFP strain, 3 h, at 10 µM, stronger effect = higher value, 100 means same as DMSO wells.
Take `COc1ccccc1C(CNC(=O)c1ccc(C)c(S(=O)(=O)N2CCCCC2)c1)N(C)C` (configuration not stated): the GFP response vs DMSO was 97.1% (inactive). Turning to `CCOc1ccc(NS(=O)(=O)c2ccc(C)c(C(N)=O)c2)cc1`, the GFP response vs DMSO is 94% (inactive). As for `CCOc1ccc(Nc2nc(Cc3nnc(SCC(=O)c4ccc(C)cc4)o3)cs2)cc1`, the GFP response vs DMSO was 89.8% (inactive). To `C[n+]1ccc(/C=C/c2c[nH]c3ccccc23)cc1` belongs 274% (active); to `COc1ccc(S(=O)(=O)NCCOc2ccccc2)cc1F`, 94.3% (inactive); to `O=C(COC(=O)Cn1cnc2ccccc2c1=O)NCC12CC3CC(CC(C3)C1)C2`, 101% (inactive). For the compound `COc1cc(C(=O)N(C)Cc2cccc(OC)c2OC)ccc1OCC(=O)Nc1cccc(C(F)(F)F)c1`, the GFP response vs DMSO is 101% (inactive).

Consider `CN(Cc1ccccc1)C(=O)C(=O)c1cn(CC(=O)N2CCCC2)c2ccccc12`, for which the GFP response vs DMSO is 154% (active).

As for `CCc1ccc2[nH]c(=O)c(Cc3ccccc3)c(O)c2c1`, the GFP response vs DMSO is 105% (inactive). `CCOc1ccc(OCC)c(NC(=O)CSc2nnc(Cn3cnc4ccccc43)n2C)c1`: the GFP response vs DMSO is 99% (inactive). With `CCOCCc1nn2c(=O)cc(CSCC(=O)Nc3cccc(C)c3C)nc2s1`, the GFP response vs DMSO was 96.3% (inactive). For the compound `CN1CCN(C(=O)C(=O)c2cn(CC(=O)N3CCCC3)c3ccccc23)CC1`, the GFP response vs DMSO is 103% (inactive). For the compound `Cc1ccccc1NC(=O)CSC(=O)c1ccccc1`, the GFP response vs DMSO was 102% (inactive).

Consider `O=C(c1ccc(F)cc1)c1cn(Cc2ccc(F)cc2)c2cc3c(cc2c1=O)OCCO3`, for which the GFP response vs DMSO was 97% (inactive).

Regarding `CCCCNC(=O)N(O)C1N(/N=C/c2ccc(N(C)C)cc2)C(=S)SC1(C)C` (configuration not stated), the GFP response vs DMSO was 105% (inactive). Regarding `Cc1ccccc1OC(=O)Cn1c(C(F)(F)F)nc2ccccc21`, the GFP response vs DMSO is 84.2% (inactive). Regarding `NC(=O)NC(=O)C(OC(=O)CCNS(=O)(=O)c1ccccc1)c1ccccc1` (configuration not stated), the GFP response vs DMSO is 115% (inactive). For `CC1Cc2ccccc2N1CC(=O)Nc1ccc2c(c1)OC(F)(F)O2` (configuration not stated), the GFP response vs DMSO is 82.8% (inactive). Take `CCCCC(=O)N(c1ccc(OC)cc1)C1C=CS(=O)(=O)C1` (configuration not stated): the GFP response vs DMSO was 108% (inactive).

Regarding `Cc1cccc([C@@H]2[C@@H]3C(=O)N(C)C(=O)[C@@H]3[C@@H]3C(=O)Nc4ccccc4C(=O)N23)c1`, the GFP response vs DMSO is 87.5% (inactive). Regarding `CCC(=C/c1sc2ccc3ccccc3c2[n+]1C)/C=C1\Sc2ccc3ccccc3c2N1C`, the GFP response vs DMSO was 189% (active). Turning to `COc1ccc(C(=O)COC(=O)c2c(C)noc2C)cc1Cl`, the GFP response vs DMSO was 98.9% (inactive). On to `O=C(NC1CCN(C(=S)Nc2ccc(Cl)cc2)CC1)C1CCCCC1`, for which the GFP response vs DMSO is 97.3% (inactive). As for `N#Cc1cccc(NC(=O)CN2CCCCCC2)c1`, the GFP response vs DMSO was 100% (inactive).

As for `CC(C)Oc1ccc(/C=N/NC(=O)c2nnn(-c3nonc3N)c2CN(C)C2CCCCC2)cc1`, the GFP response vs DMSO is 99.5% (inactive). As for `CC(=O)Nc1ccc(Nc2nc3c(S(=O)(=O)c4ccc(C)c(C)c4)nnn3c3ccccc23)cc1`, the GFP response vs DMSO was 106% (inactive).

Turning to `O=S(=O)(c1ccc(Br)cc1)n1ccc2ccccc21`, the GFP response vs DMSO was 77.6% (inactive). On to `CC1(C)C2CC=C(/C=N/NC(=O)C3CC3)C1C2` (configuration not stated), for which the GFP response vs DMSO is 91.7% (inactive).

For the compound `CCCCn1c(N)c(N2CCOCC2)c(=O)n(CC(=O)NCCc2ccccc2)c1=O`, the GFP response vs DMSO was 105% (inactive). As to `COc1ccc(N2CCN(C(=O)[C@@H](NC(=O)c3cc(OC)cc(OC)c3)C(C)C)CC2)cc1`, the GFP response vs DMSO is 95.1% (inactive). As for `CCN(CC(=O)Nc1cc(Cl)ccc1C)C(=O)Cn1c(=O)cnc2ccccc21`, the GFP response vs DMSO was 110% (inactive).

`Cc1c(NC(=O)CSCc2ccccc2)cccc1C(=O)O`: the GFP response vs DMSO is 106% (inactive). Consider `O=C(Nc1ccc(Cl)cc1)c1cc2nc(C3CC3)cc(C(F)(F)F)n2n1`, for which the GFP response vs DMSO was 115% (inactive). The result for `Cc1c(C2=CCN(S(=O)(=O)c3ccc(Cl)cc3)CC2)c2ccccc2n1C` reads 98.5% (inactive). For the compound `CC(OC(=O)CNC(=O)c1ccco1)C(=O)Nc1ccc(Cl)cn1` (configuration not stated), the GFP response vs DMSO was 98.1% (inactive). Turning to `COCC(C)n1c(SCC(=O)NC2CCCCC2C)nc2ccccc2c1=O` (configuration not stated), the GFP response vs DMSO is 101% (inactive). To `O=C(NCC(F)(F)F)Nc1nnc(C(F)(F)F)s1` belongs 97.4% (inactive); to `Cc1cc2cc3c(N)[nH]nc3nc2cc1C`, 113% (inactive); to `COc1cc(NS(=O)(=O)c2ccc(N/C=C(\C=O)c3nc4cc(Cl)ccc4o3)cc2)nc(OC)n1`, 103% (inactive). For `CC1CCC(C(C)C)C(=O)/C1=C\c1ccc(NC(=O)CCC(=O)O)cc1` (configuration not stated), the GFP response vs DMSO is 103% (inactive). On to `Cc1ccc(C(=O)Nc2ccn(C)n2)cc1`, for which the GFP response vs DMSO was 109% (inactive).

As to `COc1ccc(C)cc1Nc1n[n+](-c2ccccc2)c(-c2cccc(Cl)c2Cl)s1`, the GFP response vs DMSO is 112% (inactive). For the compound `O=C(O)CC(SCC(=O)Nc1ccc(Br)cc1)C(=O)O` (configuration not stated), the GFP response vs DMSO was 101% (inactive). Consider `CCN(CC)S(=O)(=O)c1ccc(OC(C)C)c(N)c1`, for which the GFP response vs DMSO is 94.4% (inactive). `O=S(=O)(c1ccc(Br)cc1)N1CCC(c2nc3ccccc3[nH]2)CC1`: the GFP response vs DMSO is 111% (inactive). As for `Cc1ccc2nc(-c3ccc(NC(=O)CN(C)S(=O)(=O)c4ccccc4)cc3)sc2c1`, the GFP response vs DMSO is 111% (inactive). Consider `O=C(O)C1CCN(C(=O)c2cc(F)cc3c2OCOC3)CC1`, for which the GFP response vs DMSO was 109% (inactive). Regarding `Nc1ccc(C(=O)OCC(=O)NC2CCS(=O)(=O)C2)cc1[N+](=O)[O-]` (configuration not stated), the GFP response vs DMSO was 91.7% (inactive). `O=C(Oc1cccc(C(=S)N2CCOCC2)c1)c1cccc(Cl)c1`: the GFP response vs DMSO was 94.4% (inactive). To `CCn1c(SCC(=O)Nc2ccccc2F)nc2c(c1=O)SC(C)C2` (configuration not stated) belongs 100% (inactive); to `COc1cccc(-c2nc(CS(=O)(=O)CC(=O)NCCc3ccc(OC)c(OC)c3)c(C)o2)c1`, 102% (inactive); to `O=C(CN1CCOCC1)N1CCCc2c1c(=O)oc1ccc(OCc3ccccc3)cc21`, 99% (inactive). `O=S(=O)(c1ccc(F)cc1)N1CCN=C1SCc1cccc(F)c1`: the GFP response vs DMSO is 104% (inactive). Take `CCc1n[nH]c(=S)n1/N=C/c1c[nH]c2ccc(Br)cc12`: the GFP response vs DMSO was 106% (inactive). To `NC(=O)c1ncc(C(F)(F)F)cc1Oc1ccc(F)cc1` belongs 99.4% (inactive). On to `CCCCC[C@@H]1C=C(C(=O)O)[C@H](c2ccc(C#N)cc2)N1S(=O)(=O)c1ccc(C)cc1`, for which the GFP response vs DMSO was 88.2% (inactive).

On to `C/C=C/c1ccc(OCC(O)CN2CCCCCCC2)c(OC)c1` (configuration not stated), for which the GFP response vs DMSO was 101% (inactive). In the case of `COc1ccc(-c2nc(CS(=O)(=O)CC(=O)NCc3cccc(Br)c3)c(C)o2)cc1`, the GFP response vs DMSO is 150% (active). Turning to `CN1CCC(=NNC(=O)CN(c2cccc(Cl)c2)S(C)(=O)=O)CC1`, the GFP response vs DMSO was 95.2% (inactive).

Turning to `O=C1Nc2cc(Cl)c(Cl)cc2N(O)N1c1cc(Cl)cc(Cl)c1`, the GFP response vs DMSO was 97.6% (inactive). As to `Cc1cc(NC(=O)/C=C/C(=O)N(CC(=O)NC2CCCC2)c2ccc(F)cc2)no1`, the GFP response vs DMSO is 96.7% (inactive). With `OCCN1CCOCCOCCN(CCO)CCN(CCO)CC1`, the GFP response vs DMSO is 90.9% (inactive). Consider `CCC(C)(C)C1CCC(=NNC(=O)c2ccc(Br)o2)CC1` (configuration not stated), for which the GFP response vs DMSO was 97.7% (inactive).

For `COc1ccccc1C(=O)OCC(=O)Nc1cccc(S(=O)(=O)NC2=NCCCCC2)c1`, the GFP response vs DMSO is 118% (inactive).

As to `Cc1cccc(CSc2ccc(-c3cccs3)nn2)c1`, the GFP response vs DMSO was 87.4% (inactive). The result for `O=C(NC(=S)NC1CCS(=O)(=O)C1)c1cccc([N+](=O)[O-])c1` (configuration not stated) reads 155% (active); that for `CCn1c(SCC(=O)Nc2nc(C)cs2)nnc1C(C)NC(=O)c1ccccc1` (configuration not stated), 101% (inactive).

In the case of `COc1cc(OC)cc(-c2c(C#Cc3ccsc3)c3cc(-c4ccc(SC)cc4)ccc3n2C)c1`, the GFP response vs DMSO is 109% (inactive). `O=C(N/C(=C\c1ccc([N+](=O)[O-])cc1)C(=O)N1CCOCC1)c1cccc(Br)c1`: the GFP response vs DMSO is 100% (inactive). Turning to `O=C(CC1OC(=O)c2ccccc21)NC1CCCCC1` (configuration not stated), the GFP response vs DMSO is 109% (inactive). On to `Cc1ccc(S(=O)(=O)NCCCn2ccnc2)cc1C(=O)NC(C)C`, for which the GFP response vs DMSO was 99.8% (inactive). As for `COCCCNS(=O)(=O)c1cccc(S(=O)(=O)c2cccc(S(=O)(=O)NCCCOC)c2)c1`, the GFP response vs DMSO was 115% (inactive). The result for `COc1ccc(NC(=O)CN(Cc2ccccc2)S(C)(=O)=O)cc1OC` reads 101% (inactive); that for `CCn1c(/C=C/c2ccc([N+](=O)[O-])o2)nc2ccccc2c1=O`, 210% (active).

Consider `Cc1ccc2nc(N(CCN(C)C)C(=O)C3=COCCO3)sc2c1`, for which the GFP response vs DMSO is 161% (active). For the compound `CSCCC(NS(=O)(=O)c1ccc(C)cc1)C(=O)N1CCCC1` (configuration not stated), the GFP response vs DMSO is 90.1% (inactive). As to `Cc1noc(NS(=O)(=O)c2ccc(N3CC(O)=C(c4ccccc4)C3=N)cc2)c1C`, the GFP response vs DMSO is 103% (inactive). Take `CCC(C)(C)NC(=O)CN(C(=O)CCC(=O)Nc1nccs1)c1ccc2c(c1)OCO2`: the GFP response vs DMSO was 109% (inactive).

Regarding `O=C(c1ccc2ccccc2n1)N1CCN(c2ccccc2Cl)CC1`, the GFP response vs DMSO was 94.9% (inactive).

In the case of `Cc1cccc(NS(=O)(=O)c2ccc(C)c(C(=O)NCc3cccnc3)c2)c1`, the GFP response vs DMSO was 107% (inactive). As to `CCOC(=O)CSc1nc(N2CCOCC2)c2c(c1C#N)CC(C(C)C)OC2` (configuration not stated), the GFP response vs DMSO is 104% (inactive). The result for `CC(C)C(NC(=O)C1CCC(C(C)(C)C)CC1)C(=O)NCCCN1CCCCC1` (configuration not stated) reads 94.8% (inactive); that for `COc1ccc(Nc2cc(Sc3ccc(OC)cc3)ncn2)cc1`, 86.2% (inactive). As to `O=C(NNc1cc(Cl)ccc1Cl)c1cccnc1Cl`, the GFP response vs DMSO is 107% (inactive). In the case of `Cc1cc(C)cc(NC(=O)C2CCCN(S(=O)(=O)c3ccc4[nH]c(=O)ccc4c3)C2)c1` (configuration not stated), the GFP response vs DMSO is 98.8% (inactive).

With `C#CCN(N(C)c1ncc(C(F)(F)F)cc1Cl)S(=O)(=O)c1ccc2ccccc2c1`, the GFP response vs DMSO is 101% (inactive). Regarding `CC1=C2C(=O)OC(c3ccoc3)C2(C)CCC1` (configuration not stated), the GFP response vs DMSO is 103% (inactive). Take `CCCCCC1CC(COc2ccccc2)OC1=O` (configuration not stated): the GFP response vs DMSO was 96.7% (inactive). Regarding `COCCCNC(=O)[C@H]1N2C(=O)c3ccccc3C2SC1(C)C` (some centres not stated), the GFP response vs DMSO is 112% (inactive).

`O=C(NCCCn1ccnc1)/C(=C\c1ccccc1F)NC(=O)c1ccccc1`: the GFP response vs DMSO is 93.1% (inactive).

As to `Cc1ccc(NC(=O)C(CC(=O)O)C2CCCO2)c(C)c1` (configuration not stated), the GFP response vs DMSO was 98.9% (inactive). On to `Cc1cccc(N(C)C(=O)c2cc(S(=O)(=O)N3CCCCC3)c[nH]2)c1`, for which the GFP response vs DMSO is 105% (inactive).
